Test results: the supplement of paper PMC8728848
About 410 targets per protein were measured; listed, in parts, are those with the strongest signals and a random draw of the rest.

How the values were obtained:
Test in all cases: glycan array binding signal (z-score within array); higher = stronger binding
Details in all cases: glycan notation: IUPAC condensed, linker removed
[1] = molecular target: Fuc(a1-2)Gal(b1-3)GalNAc(a1-3)[Fuc(a1-2)]Gal(b1-4)Glc
In short: (§1)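 Columns mapping to the same glycan were averaged after glycan names were converted to IUPAC-condensed notation. The data come from 3228 arrays in the Consortium for Functional Glycomics database, limited to those with an available protein sequence. Binding is reported as a within-array Z-score averaged across arrays of one protein sequence and across linkers.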

[2] = molecular target: Fuc(a1-2)Gal(b1-3)GlcNAc(b1-3)GalNAc
In short: as §1

[3] = molecular target: Fuc(a1-2)Gal(b1-3)GlcNAc(b1-3)[Neu5Ac(a2-6)Gal(b1-4)GlcNAc(b1-6)]Gal(b1-4)Glc
In short: as §1

[4] = molecular target: Fuc(a1-2)Gal(b1-4)GlcNAc(b1-3)Gal(b1-4)GlcNAc
In short: as §1

[5] = molecular target: Fuc(a1-2)Gal(b1-4)GlcNAc(b1-3)Gal(b1-4)GlcNAc(b1-3)Gal(b1-4)GlcNAc
In short: as §1

[6] = molecular target: Fuc(a1-2)Gal(b1-4)[Fuc(a1-3)]GlcNAc(b1-2)Man(a1-3)[Fuc(a1-2)Gal(b1-4)[Fuc(a1-3)]GlcNAc(b1-2)Man(a1-6)]Man(b1-4)GlcNAc(b1-4)[Fuc(a1-6)]GlcNAc
In short: as §1

[7] = molecular target: Fuc(a1-2)Gal(b1-4)[Fuc(a1-3)]GlcNAc(b1-3)Gal(b1-4)[Fuc(a1-3)]GlcNAc(b1-3)Gal(b1-4)[Fuc(a1-3)]GlcNAc
In short: as §1

[8] = molecular target: Fuc(a1-2)Gal3S(b1-4)GlcNAc
In short: as §1

[9] = molecular target: Fuc(a1-2)[Gal(a1-3)]Gal(b1-4)GlcNAc
In short: as §1

[10] = molecular target: Fuc(a1-2)[Gal(a1-3)]Gal(b1-4)GlcNAc(b1-2)Man
In short: as §1

[11] = molecular target: Fuc(a1-2)[GalNAc(a1-3)]Gal(b1-4)GlcNAc(b1-2)Man(a1-3)[Fuc(a1-2)[GalNAc(a1-3)]Gal(b1-4)GlcNAc(b1-2)Man(a1-6)]Man(b1-4)GlcNAc(b1-4)GlcNAc
In short: as §1

[12] = molecular target: Fuc(a1-2)[GalNAc(a1-3)]Gal(b1-4)GlcNAc(b1-3)Gal(b1-4)GlcNAc
In short: as §1

[13] = molecular target: Fuc(a1-2)[GalNAc(a1-3)]Gal(b1-4)GlcNAc(b1-6)GalNAc
In short: as §1

[14] = molecular target: Fuc(a1-3)[Gal(b1-4)]GlcNAc(b1-6)[Gal(b1-3)GlcNAc(b1-3)]Gal(b1-4)Glc
In short: as §1

[15] = molecular target: Fuc(a1-3)[GalNAc(b1-4)]GlcNAc
In short: as §1

Gal(a1-3)Gal(b1-3)GlcNAc = molecular target: Gal(a1-3)Gal(b1-3)GlcNAc
In short: as §1

[16] = molecular target: Gal(b1-3)GlcNAc(b1-2)Man(a1-3)[GlcNAc(b1-4)][Gal(b1-3)GlcNAc(b1-2)Man(a1-6)]Man(b1-4)GlcNAc(b1-4)GlcNAc
In short: as §1

[17] = molecular target: Gal(b1-3)GlcNAc(b1-3)Gal(b1-4)GlcNAc(b1-2)[Gal(b1-3)GlcNAc(b1-3)Gal(b1-4)GlcNAc(b1-6)]Man(a1-6)[Gal(b1-3)GlcNAc(b1-3)Gal(b1-4)GlcNAc(b1-2)Man(a1-3)]Man(b1-4)GlcNAc(b1-4)[Fuc(a1-6)]GlcNAc
In short: as §1

[18] = molecular target: Gal(b1-3)GlcNAc(b1-3)Gal(b1-4)GlcNAc(b1-3)Gal(b1-4)GlcNAc(b1-2)[Gal(b1-3)GlcNAc(b1-3)Gal(b1-4)GlcNAc(b1-3)Gal(b1-4)GlcNAc(b1-6)]Man(a1-6)[Gal(b1-3)GlcNAc(b1-3)Gal(b1-4)GlcNAc(b1-3)Gal(b1-4)GlcNAc(b1-2)Man(a1-3)]Man(b1-4)GlcNAc(b1-4)[Fuc(a1-6)]GlcNAc
In short: as §1

[19] = molecular target: Gal(b1-3)[Fuc(a1-4)]GlcNAc(b1-3)Gal(b1-3)[Fuc(a1-4)]GlcNAc
In short: as §1

Gal(b1-4)Glc = molecular target: Gal(b1-4)Glc
In short: as §1

[20] = molecular target: Gal(b1-4)GlcNAc(b1-3)Gal(b1-4)GlcNAc(b1-2)[Gal(b1-4)GlcNAc(b1-3)Gal(b1-4)GlcNAc(b1-6)]Man(a1-6)[Gal(b1-4)GlcNAc(b1-3)Gal(b1-4)GlcNAc(b1-2)Man(a1-3)]Man(b1-4)GlcNAc(b1-4)GlcNAc
In short: as §1

[21] = molecular target: Gal(b1-4)GlcNAc(b1-3)Gal(b1-4)GlcNAc(b1-3)Gal(b1-4)GlcNAc(b1-3)Gal(b1-4)GlcNAc(b1-2)[Gal(b1-4)GlcNAc(b1-3)Gal(b1-4)GlcNAc(b1-3)Gal(b1-4)GlcNAc(b1-3)Gal(b1-4)GlcNAc(b1-6)]Man(a1-6)[Gal(b1-4)GlcNAc(b1-3)Gal(b1-4)GlcNAc(b1-3)Gal(b1-4)GlcNAc(b1-3)Gal(b1-4)GlcNAc(b1-2)Man(a1-3)]Man(b1-4)GlcNAc(b1-4)[Fuc(a1-6)]GlcNAc
In short: as §1

[22] = molecular target: Gal(b1-4)GlcNAc(b1-6)Gal(b1-4)GlcNAc
In short: as §1

Gal(b1-4)GlcNAc6P = molecular target: Gal(b1-4)GlcNAc6P
In short: as §1

Gal3S(b1-4)GlcNAc = molecular target: Gal3S(b1-4)GlcNAc
In short: as §1

B1: MXA PilAct-eGFP (Myxococcus xanthus), Q59589 (protein)
chain: MRVSRFNPRNRGFTLIELMIVVAIIGILAAIAIPNFIKFQARSKQSEAKTNLKALYTAQKSFFSEKDRYSDFANEIGFAPERGNRYGYRVSAAAGDCEVRNAADLPVPAAGVPCISNDSFRFGANSAIDDPTPVVARFVPQGAAGWNTTLGVQPTIADCPNCNFFAGARGNADNEATFDDWVIAGFEGSGQVGPCSEAGNVASGTPYNTRNDVACDGAAQ
B1 was tested, and the “glycan array binding signal (z-score)” value [1] was 0.469, the “glycan array binding signal (z-score)” value [2] was -0.348 and the “glycan array binding signal (z-score)” value [3] was -0.4. For the same binder, the “glycan array binding signal (z-score)” value [4] was 0.643, the “glycan array binding signal (z-score)” value [5] was 2.63 and the “glycan array binding signal (z-score)” value [6] was -0.459. For the same binder, the “glycan array binding signal (z-score)” value [7] was -0.292, the “glycan array binding signal (z-score)” value [8] was -0.55 and the “glycan array binding signal (z-score)” value [9] was 0.335. The “glycan array binding signal (z-score)” value [10] was -0.112, the “glycan array binding signal (z-score)” value [11] was 3.39 and the “glycan array binding signal (z-score)” value [12] was -0.546. For the same binder, the “glycan array binding signal (z-score)” value [13] was 0.269, the “glycan array binding signal (z-score)” value [14] was -0.768 and the “glycan array binding signal (z-score)” value [15] was -1.22. For the same binder, the “glycan array binding signal (z-score)” value (Gal(a1-3)Gal(b1-3)GlcNAc) was -1.1, the “glycan array binding signal (z-score)” value [16] was 0.003 and the “glycan array binding signal (z-score)” value [17] was 6.11. For the same binder, the “glycan array binding signal (z-score)” value [18] was 4.94, the “glycan array binding signal (z-score)” value [19] was -2.03 and the “glycan array binding signal (z-score)” value (Gal(b1-4)Glc) was -1.09. For the same binder, the “glycan array binding signal (z-score)” value [20] was -0.993, the “glycan array binding signal (z-score)” value [21] was 3.46 and the “glycan array binding signal (z-score)” value [22] was 0.221. For the same binder, the “glycan array binding signal (z-score)” value (Gal(b1-4)GlcNAc6P) was 0.348 and the “glycan array binding signal (z-score)” value (Gal3S(b1-4)GlcNAc) was -0.174.
